The values below come from PubChem BioAssay (EPA / NIEHS).

Conditions in all cases: mRNA level, 48 h; actives raise or lower the signal
Read-out in assay [1]: Lipoprotein lipase (LPL), LPL (gene 4023)
Description: LTEA_HepaRG_LPL: Life Technologies and Expression Analysis (LTEA) Assay for Lipoprotein lipase (LPL) using HepaRG (AID 2283515). The method in brief:
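Differentiated HepaRG cells, plated 48 h, then exposed 48 h in serum-free induction medium to 8 concentrations (top 100 uM, half-log steps) in 0.5% DMSO, duplicate. LPL mRNA measured by qRT-PCR, normalized to ACTB, GAPDH and POLR2A.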

Read-out in assay [2]: MicroRNA 122 (MIR122), gene 406906
Description: LTEA_HepaRG_MIR122: Life Technologies and Expression Analysis (LTEA) Assay for MicroRNA 122 (MIR122) using HepaRG (AID 2283516). Note: the transcript read is the microRNA miR-122. In outline:
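HepaRG plated 48 h, switched to serum-free induction medium, then treated in duplicate for 48 h (100 uM top, half-log steps, 0.5% DMSO vehicle). RNA isolated, qRT-PCR performed, concentration-response fitted both directions relative to DMSO.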

Read-out in assay [3]: matrix metalloproteinase-10 (MMP10), MMP10 (gene 4319)
As to the kind of experiment: LTEA_HepaRG_MMP10: Life Technologies and Expression Analysis (LTEA) Assay for matrix metalloproteinase-10 (MMP10) using HepaRG (AID 2283517). The method in brief:
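Differentiated HepaRG cells in serum-free induction medium exposed 48 h in duplicate to 8-point half-log series up to 100 uM in 0.5% DMSO. mRNA quantified by qRT-PCR, normalised to ACTB, GAPDH, POLR2A; bidirectional fit versus DMSO.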

Read-out in assay [4]: matrix metalloproteinase-3 (MMP3), MMP3 (gene 4314)
As to the kind of experiment: LTEA_HepaRG_MMP3: Life Technologies and Expression Analysis (LTEA) Assay for matrix metalloproteinase-3 (MMP3) using HepaRG (AID 2283519). In outline:
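HepaRG cells (~100,000/well) in serum-free induction medium were dosed in duplicate for 48 h with an 8-point half-log series from 100 uM, 0.5% DMSO. MMP3 mRNA was quantified by Fluidigm TaqMan qRT-PCR, normalized to three housekeeping genes.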

Read-out in assay [5]: Paternally Expressed 10 (PEG10), PEG10 (gene 23089)
As to the kind of experiment: LTEA_HepaRG_PEG10: Life Technologies and Expression Analysis (LTEA) Assay for Paternally Expressed 10 (PEG10) using HepaRG (AID 2283520). The method in brief:
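HepaRG, 48 h post-plating → serum-free induction medium → 48 h chemical exposure (duplicate, 8-pt, max 100 uM, half-log, 0.5% DMSO) → lysis in RLT → TaqMan qRT-PCR for PEG10, ACTB/GAPDH/POLR2A normalisation.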

Read-out in assay [6]: Protein phosphatase 2A (PPP2R4), PTPA (gene 5524)
As to the kind of experiment: LTEA_HepaRG_PPP2R4: Life Technologies and Expression Analysis (LTEA) Assay for Protein phosphatase 2A (PPP2R4) using HepaRG (AID 2283522). In outline: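 Readout is PPP2R4 transcript level by microfluidic qRT-PCR after 48 h chemical treatment of human HepaRG liver cells. Concentrations spanned 100 uM downward in half-log steps; gain or loss of signal was fitted relative to DMSO.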

Read-out in assay [7]: Phosphatase and tensin (PTEN), PTEN (gene 5728)
As to the kind of experiment: LTEA_HepaRG_PTEN: Life Technologies and Expression Analysis (LTEA) Assay for Phosphatase and tensin (PTEN) using HepaRG (AID 2283523). In outline:
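HepaRG cells, 48 h after plating, exposed in duplicate for 48 h in serum-free induction medium to 8 half-log concentrations up to 100 uM (0.5% DMSO). PTEN mRNA by qRT-PCR, normalized to ACTB, GAPDH, POLR2A; bidirectional fit versus DMSO.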

Read-out in assay [8]: solute carrier (SLC22A1), SLC22A1 (gene 6580)
As to the kind of experiment: LTEA_HepaRG_SLC22A1: Life Technologies and Expression Analysis (LTEA) Assay for solute carrier (SLC22A1) using HepaRG (AID 2283524). In outline: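 Differentiated human HepaRG cells in serum-free induction medium, exposed 48 h in duplicate to 8-point half-log series from 100 µM top in 0.5% DMSO. SLC22A1 mRNA by TaqMan qRT-PCR normalized to ACTB, GAPDH, POLR2A; bidirectional fit versus DMSO.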

Read-out in assay [9]: Pyruvate Dehydrogenase Kinase 4 (PDK4), PDK4 (gene 5166)
As to the kind of experiment: LTEA_HepaRG_PDK4: Life Technologies and Expression Analysis (LTEA) Assay for Pyruvate Dehydrogenase Kinase 4 (PDK4) using HepaRG (AID 2283525). In outline:
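HepaRG cells plated 48 h, then switched to serum-free induction medium and exposed in duplicate for 48 h to 8 half-log concentrations from 100 uM in 0.5% DMSO. PDK4 mRNA measured by qRT-PCR, normalized to ACTB, GAPDH and POLR2A; bidirectional fit versus DMSO.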

Read-out in assay [10]: NAD(P)H dehydrogenase [quinone] 1 (NQO1), NQO1 (gene 1728)
As to the kind of experiment: LTEA_HepaRG_NQO1: Life Technologies and Expression Analysis (LTEA) Assay for NAD(P)H dehydrogenase [quinone] 1 (NQO1) using HepaRG (AID 2283526). In outline:
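HepaRG, 48 h post-plating → serum-free induction medium → test chemical 48 h (duplicate, 100 uM top, half-log x8, 0.5% DMSO) → RNA isolation → qRT-PCR, ACTB/GAPDH/POLR2A normalization; bidirectional curve fit vs DMSO baseline.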

Read-out in assay [11]: Nuclear factor erythroid 2-related factor 2 (Homo sapiens) (UniProt Q16236)
Description: LTEA_HepaRG_NFE2L2: Life Technologies and Expression Analysis (LTEA) Assay for Nuclear factor erythroid 2-related factor 2 (NFE2L2) Transcription Factor using HepaRG (AID 2283527).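 For outcome: TaqMan qRT-PCR transcript level normalised to ACTB GAPDH and POLR2A housekeeping genes.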 In outline:
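Differentiated human HepaRG cells, serum-free induction medium, exposed 48 h in duplicate to eight half-log concentrations up to 100 uM in 0.5% DMSO. NFE2L2 mRNA by Fluidigm TaqMan qRT-PCR, normalised to ACTB, GAPDH, POLR2A; bidirectional change versus DMSO.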

Read-out in assay [12]: succinate dehydrogenase complex iron sulfur subunit B (SDHB), SDHB (gene 6390)
As to the kind of experiment: LTEA_HepaRG_SDHB: Life Technologies and Expression Analysis (LTEA) Assay for succinate dehydrogenase complex iron sulfur subunit B (SDHB) using HepaRG (AID 2283528). In outline: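 Readout is SDHB transcript level by qRT-PCR, normalised to three housekeeping genes and fitted bidirectionally against 0.5% DMSO vehicle. Human HepaRG cells were treated for 48 h at up to 100 uM.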

Read-out in assay [13]: solute carrier (SLCO1B1), SLCO1B1 (gene 10599)
Description: LTEA_HepaRG_SLCO1B1: Life Technologies and Expression Analysis (LTEA) Assay for solute carrier (SLCO1B1) using HepaRG (AID 2283530). In outline:
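Gain or loss of SLCO1B1 mRNA is fitted against the 0.5% DMSO vehicle in human HepaRG liver cells treated 48 h at up to 100 uM in half-log steps. Expression comes from qRT-PCR normalized to endogenous controls.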

Read-out in assay [14]: sulfotransferase 2A1 (SULT2A1), SULT2A1 (gene 6822)
Description: LTEA_HepaRG_SULT2A1: Life Technologies and Expression Analysis (LTEA) Assay for sulfotransferase 2A1 (SULT2A1) using HepaRG (AID 2283531). The method in brief: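 Cells were plated and cultured 48 h, switched to serum-free induction medium, then dosed in duplicate for 48 h (8 concentrations, max 100 uM). RNA was isolated and SULT2A1 expression measured by qRT-PCR; gain or loss of signal fitted relative to DMSO.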

Read-out in assay [15]: Transforming Growth Factor (TGFB1), TGFB1 (gene 7040)
As to the kind of experiment: LTEA_HepaRG_TGFB1: Life Technologies and Expression Analysis (LTEA) Assay for Transforming Growth Factor (TGFB1) Transporter using HepaRG (AID 2283533). The method in brief:
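Expression change of TGFB1 in human HepaRG cells is measured after a 48 h chemical exposure, up to 100 uM in 0.5% DMSO vehicle. Curves are fitted in both directions relative to the DMSO baseline.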

Read-out in a further assay: TIMP1, TIMP1 (gene 7076)
As to the kind of experiment: LTEA_HepaRG_TIMP1: Life Technologies and Expression Analysis (LTEA) Assay for TIMP1 using HepaRG (AID 2283534).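 Note: TaqMan qRT-PCR signal normalized to ACTB GAPDH and POLR2A housekeeping genes.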 In outline: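 We dosed human liver HepaRG cultures for 48 hours with up to 100 uM test chemical and measured TIMP1 expression by qRT-PCR. Activity in either direction is fitted relative to the 0.5% DMSO vehicle.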

Read-out in another assay: MYC, MYC (gene 4609)
As to the kind of experiment: LTEA_HepaRG_MYC: Life Technologies and Expression Analysis (LTEA) Assay for MYC using HepaRG (AID 2283518). The method in brief:
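Cells are thawed, plated and cultured 48 h, then treated for 48 h with test chemicals (eight half-log concentrations from 100 uM, 0.5% DMSO vehicle). RNA is isolated and MYC expression quantified by qRT-PCR against three housekeeping genes.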

Read-out in assay [16]: Signal transducer and activator of transcription 3 (Homo sapiens) (UniProt P40763)
Description: LTEA_HepaRG_STAT3: Life Technologies and Expression Analysis (LTEA) Assay for Signal transducer and activator of transcription (STAT3) using HepaRG (AID 2283529). In outline:
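Differentiated HepaRG cells, serum-free induction medium, dosed 48 h in duplicate, 8 half-log concentrations from 100 uM in 0.5% DMSO. STAT3 mRNA by qRT-PCR, normalised to ACTB, GAPDH, POLR2A; bidirectional fit versus DMSO.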

Read-out in assay [17]: Nuclear factor NF-kappa-B p105 subunit (Homo sapiens) (UniProt P19838)
As to the kind of experiment: LTEA_HepaRG_NFKB1: Life Technologies and Expression Analysis (LTEA) Assay for Nuclear Factor Kappa B Subunit 1 (NFKB1) using HepaRG (AID 2283521).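 Note: TaqMan qRT-PCR transcript normalised to ACTB GAPDH and POLR2A housekeeping genes.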 In outline:
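HepaRG, 48 h exposure; 8-pt half-log series from 100 uM in 0.5% DMSO; duplicates. Readout: NFKB1 mRNA by qRT-PCR (Fluidigm arrays), housekeeping-normalized. Gain/loss fit vs DMSO baseline.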

The source made the active and inactive calls. Rule for the calls: active = hit-call score of the fitted dose curve at least 0.9, where 1 is the maximum; inactive = score below 0.9.

Chain of Nuclear factor erythroid 2-related factor 2 (Homo sapiens) (Q16236 whole entry, looked up): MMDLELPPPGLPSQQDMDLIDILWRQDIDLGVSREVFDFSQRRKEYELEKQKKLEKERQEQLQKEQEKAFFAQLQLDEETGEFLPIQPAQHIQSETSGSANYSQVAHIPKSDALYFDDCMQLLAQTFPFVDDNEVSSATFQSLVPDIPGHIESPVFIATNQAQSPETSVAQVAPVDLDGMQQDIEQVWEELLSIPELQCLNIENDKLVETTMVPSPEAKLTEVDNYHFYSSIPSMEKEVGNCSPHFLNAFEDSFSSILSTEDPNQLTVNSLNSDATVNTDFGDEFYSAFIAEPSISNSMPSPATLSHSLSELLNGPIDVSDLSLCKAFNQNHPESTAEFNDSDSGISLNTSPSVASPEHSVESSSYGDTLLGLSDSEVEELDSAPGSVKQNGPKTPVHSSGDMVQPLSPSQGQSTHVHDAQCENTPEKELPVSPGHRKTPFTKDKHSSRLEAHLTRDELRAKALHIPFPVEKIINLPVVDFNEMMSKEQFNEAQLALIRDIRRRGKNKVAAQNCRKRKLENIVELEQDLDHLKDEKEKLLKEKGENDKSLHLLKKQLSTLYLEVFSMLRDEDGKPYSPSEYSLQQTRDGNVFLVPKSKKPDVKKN
Chain of Signal transducer and activator of transcription 3 (Homo sapiens) (P40763 whole entry, looked up): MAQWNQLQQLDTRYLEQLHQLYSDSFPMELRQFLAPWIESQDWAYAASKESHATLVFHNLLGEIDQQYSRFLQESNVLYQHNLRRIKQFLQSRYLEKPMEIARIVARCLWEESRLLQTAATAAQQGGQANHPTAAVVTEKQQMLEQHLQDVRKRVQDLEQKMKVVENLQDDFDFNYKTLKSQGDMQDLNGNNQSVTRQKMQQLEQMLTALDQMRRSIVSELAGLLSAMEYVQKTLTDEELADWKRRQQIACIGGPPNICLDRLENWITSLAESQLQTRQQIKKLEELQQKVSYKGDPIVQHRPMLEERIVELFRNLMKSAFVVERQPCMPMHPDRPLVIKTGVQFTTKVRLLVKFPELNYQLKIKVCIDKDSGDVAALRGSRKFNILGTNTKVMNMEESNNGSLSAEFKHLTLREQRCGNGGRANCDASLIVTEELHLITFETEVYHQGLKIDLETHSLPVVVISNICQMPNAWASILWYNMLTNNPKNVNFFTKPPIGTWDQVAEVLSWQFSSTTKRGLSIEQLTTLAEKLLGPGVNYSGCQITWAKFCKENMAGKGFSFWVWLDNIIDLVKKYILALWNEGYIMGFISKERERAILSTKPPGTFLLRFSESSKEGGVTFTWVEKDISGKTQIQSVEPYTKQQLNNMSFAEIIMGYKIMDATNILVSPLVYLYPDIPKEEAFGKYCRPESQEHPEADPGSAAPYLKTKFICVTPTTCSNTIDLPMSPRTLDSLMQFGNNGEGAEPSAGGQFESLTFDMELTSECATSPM
Chain of Nuclear factor NF-kappa-B p105 subunit (Homo sapiens) (P19838 whole entry, looked up): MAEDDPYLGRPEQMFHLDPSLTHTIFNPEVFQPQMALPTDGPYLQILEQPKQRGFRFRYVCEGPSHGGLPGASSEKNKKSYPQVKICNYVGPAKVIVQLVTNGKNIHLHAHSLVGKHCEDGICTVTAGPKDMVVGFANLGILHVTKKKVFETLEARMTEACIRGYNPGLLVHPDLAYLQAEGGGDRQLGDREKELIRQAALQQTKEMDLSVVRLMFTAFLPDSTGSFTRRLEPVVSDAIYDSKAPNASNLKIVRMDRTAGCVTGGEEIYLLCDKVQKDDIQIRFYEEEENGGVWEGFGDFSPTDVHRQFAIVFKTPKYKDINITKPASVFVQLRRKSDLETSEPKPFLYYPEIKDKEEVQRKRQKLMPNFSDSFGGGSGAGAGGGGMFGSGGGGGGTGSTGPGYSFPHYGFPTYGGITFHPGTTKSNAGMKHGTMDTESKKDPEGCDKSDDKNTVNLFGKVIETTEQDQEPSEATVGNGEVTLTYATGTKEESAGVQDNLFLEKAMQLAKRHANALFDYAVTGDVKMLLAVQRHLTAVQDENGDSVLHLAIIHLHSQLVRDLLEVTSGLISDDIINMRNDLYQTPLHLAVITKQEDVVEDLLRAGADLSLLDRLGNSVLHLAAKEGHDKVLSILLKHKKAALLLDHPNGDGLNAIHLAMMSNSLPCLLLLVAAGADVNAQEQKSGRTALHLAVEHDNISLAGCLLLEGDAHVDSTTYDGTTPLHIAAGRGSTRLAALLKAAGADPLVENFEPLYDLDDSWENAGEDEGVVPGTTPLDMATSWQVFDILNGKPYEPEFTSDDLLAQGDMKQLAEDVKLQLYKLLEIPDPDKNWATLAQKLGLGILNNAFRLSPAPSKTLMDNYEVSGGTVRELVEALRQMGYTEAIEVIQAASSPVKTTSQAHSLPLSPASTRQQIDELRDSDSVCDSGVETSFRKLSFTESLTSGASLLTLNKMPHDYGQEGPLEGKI

The term AC50 denotes the concentration giving half of the maximal activity seen. On to `Clc1cc(Cl)c2c(c1)N=C1CCCCCN1C2`, for which the call in [1], in [2], in assay [3], in assay [4], in assay [5] and in [6] was inactive. For the same molecule, the molecule was called inactive in assay [7], in assay [8], in assay [10], in assay [11], in [12] and in assay [13]. In addition, the outcome in [14] is “inactive”; in [15] it was “inactive”; with TIMP1, TIMP1 (gene 7076) it was “inactive”. Moreover, the AC50 in [9] was 12.6 µM (active).

As for `CCN(CC)C(=O)c1cc(S(=O)(=O)Cc2ccccc2)c(N2CCC(c3ccccc3)CC2)cc1N(CC)CCN(C)C`, the AC50 was 31.6 µM (active) in assay [1]; 30.5 µM (active) in assay [2]; 30.5 µM (active) in assay [3]; 29.1 µM (active) in [11]; 33.3 µM (active) in assay [13]; 32.6 µM (active) in assay [14]. For the same molecule, the outcome with MYC, MYC (gene 4609) was “inactive”; in assay [4] it was “inactive”; in [5] it was “inactive”; in assay [6], “inactive”; in assay [8], “inactive”; in assay [9] it was “inactive”. Besides, the outcome in assay [12] was “inactive”; in assay [16], “inactive”; in [15], “inactive”; in the assay with TIMP1, TIMP1 (gene 7076), “inactive”.

As for `Cc1cn([C@H]2C[C@H](N=[N+]=[N-])[C@@H](CO)O2)c(=O)[nH]c1=O`, the call in assay [1], in assay [2], in assay [3], in [5], in [17] and in assay [6] was inactive. The molecule was called inactive in assay [7], in assay [8], in assay [9], in assay [10], in [11] and in assay [12]. In addition, the outcome is “inactive” in assay [16]; “inactive” in [13]; “inactive” in [14]; “inactive” in assay [15]; “inactive” in the assay with TIMP1, TIMP1 (gene 7076).
